Data on 66 compounds can be found in PubChem BioAssay AID1628 (Sanford-Burnham Center for Chemical Genomics, 2009).

The campaign covered roughly 190,000 compounds. About 930 (0.49%) were called active.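 Rule for the calls: active = z-score of insulin promoter reporter brightness in nuclei below -3 at 5 µM, with at least 500 cells counted; inconclusive = wells with under 500 cells, flagged as toxic or sparse; inactive = the rest.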 The list shows a part of the results. Measured potencies and affinities stand elsewhere.

A short description of the assay: decrease of insulin promoter-GFP reporter – imaging, high-content screening, mouse beta cells (AID 1628). The note with it: MIN6 insulin promoter GFP reporter, at 5 µM, active compounds read low.
`CC1CC(C)CN(C(=O)c2cccc3c2-c2ccccc2C3=O)C1` (stereo unspecified): the z-score was 3.97 (inactive). Take `Cc1nnc(NC(=O)c2sc3nc(-c4cccs4)cc(C(F)(F)F)c3c2N)s1`: the z-score was 15.1 (inactive). Take `O=C(CSc1nnc(-c2cccs2)o1)N1CCOCC1`: the z-score is -4.31 (active). The value for `CC(=O)Nc1ccc2nc(NC(=O)COc3cccc(C)c3)sc2c1` was 1.98 (inactive); that for `CN(C)c1ccc(/C=C2\SC(=O)N(CC(O)Cn3c4ccccc4c4ccccc43)C2=O)cc1` (stereo unspecified) was 3.6 (inactive). The value for `COc1cc(/C=C/C(=O)c2ccccc2O)cc(OC)c1OC` was -0.68 (inactive); that for `COc1ccccc1/C=N/n1c(N)c(S(=O)(=O)c2cccs2)c2nc3ccccc3nc21` was -3.63 (active); that for `Cc1cc(-c2ccccc2)cc(-c2ccccc2)[n+]1C` was -5.05 (active). As for `Cc1ccc2nc(SCC(=O)Nc3ccc(C)c([N+](=O)[O-])c3)[nH]c2c1`, the z-score was -4.5 (active). Turning to `CC(OC(=O)c1ccc2ncsc2c1)C(=O)Nc1ncc(Cl)cc1Cl` (stereo unspecified), the z-score is -5.12 (active). `CCCCn1nnnc1SCC(=O)Nc1cccc(C)n1`: the z-score is -4.7 (active). `CCOC(=O)CC1C(=O)NCCN1c1nc2ccc(C)cn2c(=O)c1/C=C1\SC(=S)N(CC(C)C)C1=O` (stereo unspecified): the z-score was 10.8 (inactive). With `O=C(N/N=C\c1cn(-c2ccccc2)nc1-c1ccccc1)c1ccc(Br)o1` the figure was 3.24 (inactive); with `O=C(c1ccco1)N1CCN(C(=O)N2c3ccccc3Sc3ccccc32)CC1`, -3.22 (active); with `COc1cc(C(=O)Oc2ccccc2/C=N/NC(=O)c2ccc(C)c(Cl)c2)cc(OC)c1OC`, -5.2 (active). The value for `C=CCN1C(=O)/C(=C/C=C2/N(CC)c3ccc(S(=O)(=O)N(C)C)cc3N2CC)SC1=S` was 17.1 (inactive); that for `C1=C(c2ccccc2)Nc2nnnn2C1` was 3.1 (inactive). `COc1ccccc1C(=O)NC(=Nc1nc2ccccc2o1)NC(=O)c1ccccc1OC`: the z-score is -6.44 (active).

As to `CCn1c(SCC(=O)Nc2cc(OC)c(OC)c(OC)c2)nnc1-c1cccs1`, the z-score is -4.1 (active).

As for `N#C/C(=C/c1ccc(N2CCCCC2)o1)C(=O)Nc1ccc2ccccc2c1`, the z-score is 12.9 (inactive). For the compound `CCOC(=O)c1ccc(Nc2ccc(-c3ccc(OC)c(OC)c3)nn2)cc1`, the z-score was -3.46 (active). With `CCCCN(CC)S(=O)(=O)c1ccc(C(=O)N(CCCN(C)C)c2nc3cc(C)cc(C)c3s2)cc1`, the z-score is -3.82 (active). On to `O=C(OCC(=O)N1CCN(C(=O)c2ccco2)CC1)c1ccccc1OCc1ccccc1`, for which the z-score is 11.8 (inactive). With `Cc1csc(SCC(=O)Nc2ccc(S(=O)(=O)N3CCCC3)cc2)n1` the figure was 0.21 (inactive). Take `CN1CC=C2C(C#N)=C(N)C(C#N)(C#N)[C@H](c3ccoc3)[C@H]2C1`: the z-score was 12.4 (inactive).

Regarding `CCOC(=O)c1ccc(NC(=O)C2(c3ccc(OC)cc3)CCCC2)cc1`, the z-score was -5.09 (active). As for `CCCN1C=CC(=CC=C(C#N)C#N)C=C1`, the z-score was 4.99 (inactive). Take `Cc1ccc(OCCN2CCN(C(=O)CCC(=O)Nc3nnc(C)s3)CC2)cc1`: the z-score is 0.99 (inactive). As for `Cc1ccc(C(=O)NCCCn2ccnc2)cc1[N+](=O)[O-]`, the z-score was 5.54 (inactive). With `O=C(COc1ccc(Cl)cc1)NCc1nnc(SCC(=O)NC2CCCCC2)o1` the figure was 3.28 (inactive). Take `O=C1C=C(Nc2ccc(O)cc2)CC(c2ccco2)C1` (stereo unspecified): the z-score was 6.78 (inactive). As to `CCC(=O)Nc1ccc(C(=O)Cn2ncc(Cl)c(Cl)c2=O)cc1`, the z-score was -3.05 (active).

As to `C#CC(C)(C)NC(=O)CSc1nc2c(c(=O)n(C)c(=O)n2C)n1CCCC`, the z-score was -7.25 (active).

`C(=N\c1nc2ccccc2[nH]1)/c1cccs1`: the z-score was -1.35 (inactive). Turning to `COc1ccc(C2C(C#N)=C(N)N(c3ncn[nH]3)C3=C2C(=O)CCC3)cc1` (stereo unspecified), the z-score is 1.75 (inactive). For `O=C(OCCN1C(=O)c2cccc3c(N4CCOCC4)ccc(c23)C1=O)c1ccc(Cl)cc1Cl`, the z-score was 3.13 (inactive).

Take `COc1ccc(CNc2cc(NCCCO)c([N+](=O)[O-])c3nonc23)cc1`: the z-score was 2.28 (inactive).

On to `Cc1nnc(SCC(=O)c2cc(C)n(-c3ccc4c(c3)OCO4)c2C)s1`, for which the z-score is -4.16 (active). On to `CCOc1cc(C(=O)OCC(=O)NC(C)c2ccccc2)ccc1OCC(=O)N1CCOCC1` (stereo unspecified), for which the z-score is 2.57 (inactive). With `O=C1C=C(Nc2ccccc2)C(=O)c2ccccc21`, the z-score was -0.04 (inactive). Turning to `CCN(CC)c1ccc(/C=C2/SC(=O)N(C(C)C)C2=O)o1`, the z-score is 17.3 (inactive). The value for `COc1cccc(-n2nnc3c(=O)n(CC(=O)OCc4ccccc4)cnc32)c1` was 1.01 (inactive). Turning to `CCOC(=O)Cc1csc(SCC(=O)Nc2cccc(C#N)c2)n1`, the z-score is 1.27 (inactive). Turning to `COc1ccc(CN(C(=O)c2ccc(-c3ccccc3)[nH]2)C(C(=O)NC(C)(C)C)c2ccncc2)cc1` (stereo unspecified), the z-score is 2.66 (inactive).

`COc1ccc(CC(=O)NNC(=S)Nc2ccccc2)cc1Cl`: the z-score is 2.56 (inactive). As for `COc1cc(C(c2sc3nc(C)nn3c2O)N2CC(C)CC(C)C2)cc(OC)c1OC` (stereo unspecified), the z-score is 0.98 (inactive). For `CCOC(=O)CN1CC23C=CC(O2)C(C(=O)Nc2cc(OC)ccc2OC)C3C1=O` (stereo unspecified), the z-score is 4.17 (inactive).

`O=[N+]([O-])c1ccc(C2=NN(c3ccccc3)C(c3ccco3)C2)cc1` (stereo unspecified): the z-score was 16.5 (inactive).

Regarding `CCc1cc2c(CN3CCN(CCO)CC3)cc(=O)oc2cc1O`, the z-score is 3.59 (inactive).

Turning to `CCCOC(=O)c1ccc(NC(=O)c2cc(OC)c(OC)c(OC)c2Br)cc1`, the z-score was -3.3 (active).

Consider `CCN(CC)CCCNc1nc2cc(OC)c(OC)cc2c2nc(-c3cccnc3)nn12`, for which the z-score was -3.38 (active). `CNC(=S)Nc1ccc([N+](=O)[O-])cc1`: the z-score is 4.22 (inactive). `CCN(CCCCN1C(=O)c2ccccc2C1=O)c1ccc2c(c1)C(=O)N(C)C2=O`: the z-score is -3.55 (active). Regarding `COc1cc2cccc(OC)c(=O)c2c(OC)c1OC`, the z-score was 0.56 (inactive). For `COc1ccccc1NC(=S)N(Cc1ccc(C)cc1)Cc1ccccn1`, the z-score is 1.92 (inactive).

For the compound `NC(CO)C(O)c1ccc([N+](=O)[O-])cc1` (stereo unspecified), the z-score is -0.09 (inactive). In the case of `N#C/C(=C\c1cc([N+](=O)[O-])c(N2CCCCC2)cc1N1CCCCC1)c1nn(-c2ccccc2)c(N)c1C#N`, the z-score is -3.55 (active). For `CCOc1ccccc1C(=O)NCC(=O)O`, the z-score was 0.62 (inactive). The value for `CCC(=O)c1ccc(O)c(OC)c1` was -1.5 (inactive); that for `Cc1ccc(/C=N/Nc2ccc3ccccc3n2)o1` was -3.22 (active); that for `CC1CCCCC1NC(=O)COC(=O)c1c2c(nc3ccccc13)/C(=C/c1ccco1)CC2` (stereo unspecified) was 7.1 (inactive). As for `C/C(=N\S(=O)(=O)c1ccc(C)cc1)N1CCN(S(=O)(=O)c2ccccc2)C1`, the z-score is 3.52 (inactive). Take `CC1CN(c2oc(COc3ccc(Cl)cc3Cl)nc2C#N)CC(C)O1` (stereo unspecified): the z-score is -3.34 (active). As for `C=CCNC(=O)C1CCN(S(=O)(=O)c2ccc(Br)cc2)CC1`, the z-score was 3.14 (inactive).

Consider `COc1ccc(C2CC(C(F)(F)F)n3nc(C(=O)NCc4cn(C)nc4C)c(Cl)c3N2)cc1` (stereo unspecified), for which the z-score is -9.71 (active).

Take `O=c1[nH]c2ccc(NS(=O)(=O)c3ccc([N+](=O)[O-])cc3)cc2[nH]1`: the z-score was 2.55 (inactive).
